Drawing on PubChem BioAssay AID2546 (National Center for Advancing Translational Sciences (NCATS), 2010), this text covers Potency for 71 molecules.

In all, about 310,000 compounds went through this assay and about 11,000 (3.5%) were called active. About 8% were inconclusive and are not listed. Calls come from the whole dose curve; as a rule, active = well fitted inhibition curve with a large enough effect; inconclusive = small, poorly fitted or top-dose-only effect, or effect the other way; inactive = flat fitted curve, though single readings scatter. The list comes from a sample in which actives are over-represented; it also holds similar structures and randomly drawn compounds. A call without a number means that no potency is given here.
Potency is the fitted concentration of half-maximal effect.

This test can be described thus: VP16 counterscreen qHTS for inhibitors of ROR gamma transcriptional activity.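 Note: Gal4-VP16 expression switched on by copper sulfate through the metallothionein promoter; nearly all actives have a fitted effect of over 50% in size.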 As to conditions: Drosophila S2 Gal4-VP16 UAS-luciferase, luminescence, 20 h; series mostly up to 53.6 µM. Background: Counterscreens check selectivity or assay interference.
`COc1ccccc1/C=N/N1CCN(Cc2ccccc2Cl)CC1`: the Potency result was “inactive”.

As to `CC(C)(C)C1CCC(=NNC(=O)c2ccc(Br)o2)CC1` (stereo unspecified), the Potency entry was “inactive”.

As to `COc1ccccc1/C=C/C(=O)NC1CC2CCC1C2` (stereo unspecified), the Potency result was “inactive”.

In the case of `Cc1ccccc1-c1n[nH]c(=S)n1/N=C/c1ccc(-c2ccccc2Br)o1`, the Potency result was “inactive”.

Regarding `C=CCNC(=S)NNC(=O)c1cc(Cl)ccc1OC`, the Potency result was “inactive”.

As to `Fc1ccccc1/C=C1\CCCC2=C1Nc1ncnn1C2c1ccccc1F` (stereo unspecified), the Potency is 3.98 µM (active).

With `CCn1c(NCCc2ccc(OC)c(OC)c2)nc2c1c(=O)n(C)c(=O)n2C`, the Potency result was “inactive”.

On to `CC(C)c1ccc(NC(=O)NC2CCCCC2)cc1`, for which the Potency result was “inactive”.

Regarding `O=S(=O)(NCc1ccccn1)c1ccc(F)cc1`, the Potency result was “inactive”.

On to `O=C(Nc1cccc(NC(=O)c2ccccc2[N+](=O)[O-])c1)c1ccccc1Cl`, for which the Potency entry was “inactive”.

As to `O=C(O)C1CC=CCC1C(=O)Nc1ccccc1C(=O)N1CCN(c2ccccc2)CC1` (stereo unspecified), the Potency result is “inactive”.

`COc1ccc(CN2C(=O)C(C)S/C2=N/N=C/c2ccco2)cc1` (stereo unspecified): the Potency entry is “inactive”.

Take `O=C(O)CCn1c(O)c(C=C2N=c3ccccc3=N2)sc1=S`: the Potency was 3.55 µM (active).

Regarding `CCn1c(C)c(C)c2cc(C(=O)N3CCN(c4cccc(C)c4C)CC3)ccc21`, the Potency entry is “inactive”.

For `COC(=O)c1ccc(N2CCOCC2)c(NC(=O)c2ccc3c(c2)OCCO3)c1`, the Potency entry is “inactive”.

In the case of `COc1ccc(NS(=O)(=O)c2ccc(Oc3c(C#N)cccc3C#N)cc2)cc1`, the Potency is 3.98 µM (active).

For `CC(=O)Nc1cccc(/C(C)=N/NC(=O)c2c(-c3ccccc3Cl)noc2C)c1`, the Potency is 20 µM (active).

Consider `COc1ccccc1N1CCN(C(=O)c2cc(=O)c3cc(C)ccc3o2)CC1`, for which the Potency result is “inactive”.

For `Cn1c(=O)c2c(nc(OCc3cccnc3)n2Cc2ccccc2)n(C)c1=O`, the Potency result was “inactive”.

`O=c1[nH]cccc1-c1nc2ccccc2n1Cc1ccc(Cl)cc1`: the Potency entry is “inactive”.

Regarding `CCOC(=O)CSc1ccccn1`, the Potency entry is “inactive”.

Regarding `COc1ccc(C(=O)/C=C/Nc2ccccn2)cc1`, the Potency was 3.55 µM (active).

`O=C(Oc1ccc(-c2nc(-c3ccccn3)no2)cc1)c1ccccc1`: the Potency is 6.31 µM (active).

Turning to `Cc1ccc(NC(=O)C(=O)NCc2ccco2)c(C)c1`, the Potency result was “inactive”.

Turning to `CCC(Cc1ccccc1)NS(=O)(=O)c1ccc2c(c1)NC(=O)CS2` (stereo unspecified), the Potency entry was “inactive”.

On to `Cn1c(C(=O)N2CCCC(C(=O)NCc3ccccc3)C2)cc2sccc21` (stereo unspecified), for which the Potency result was “inactive”.

On to `Cc1cc2cc(CNC(=O)c3ccc(S(=O)(=O)N4CCOCC4)cc3)ccc2[nH]1`, for which the Potency result was “inactive”.

Consider `Cc1cccc(-n2c(C)cc(/C=N/NC(N)=S)c2C)c1`, for which the Potency was 2.82 µM (active).

On to `COc1ccc2[nH]c(=O)c(CN(Cc3cccnc3)S(=O)(=O)c3ccccc3F)cc2c1`, for which the Potency entry was “inactive”.

For the molecule `COc1ccc(C(=O)NCCn2nc(C)cc2C)cc1OC1CCN(C(C)=O)CC1`, the Potency result is “inactive”.

In the case of `CN1CCN(C(=O)C(=O)c2cn(CC(=O)N3CCCC3)c3ccccc23)CC1`, the Potency result was “inactive”.

With `O=C(Cc1cccs1)Nc1nnc(C2CC2)s1`, the Potency result is “inactive”.

Regarding `CC1CCN(S(=O)(=O)c2ccc3c(ccn3CC(=O)O)c2)CC1`, the Potency entry is “inactive”.

For the molecule `CCc1ccc(/C=C2\SC(N3CCOCC3)=NC2=O)cc1`, the Potency entry is “inactive”.

Take `Cc1cccc(NS(=O)(=O)c2ccc(C(=O)NCC(C)(C)N3CCOCC3)cc2)c1C`: the Potency entry is “inactive”.

Take `CC(=O)N1c2ccc(S(=O)(=O)N3CCC(C(=O)NC4CCCC(C)C4C)CC3)cc2CC1C` (stereo unspecified): the Potency result is “inactive”.

As to `O=S1(=O)CCO[C@H]2Cc3ccccc3[C@H]2N1Cc1ccccc1`, the Potency entry was “inactive”.

As for `O=C(/C=C/c1ccc(Cl)cc1Cl)c1cccnc1`, the Potency was 6.31 µM (active).

For the molecule `CC(Cc1cccs1)N(Cc1ccc(Cl)cc1)C(=O)c1ccncc1` (stereo unspecified), the Potency result was “inactive”.

On to `Cc1cccn2cc(-c3cccc(S(=O)(=O)N4CCCCC4)c3)nc12`, for which the Potency entry is “inactive”.

Turning to `CCc1ccc(NC(=O)CC2C(=O)NCCN2C(=S)Nc2ccccc2)cc1` (stereo unspecified), the Potency result was “inactive”.

On to `CCOCCCn1c(SCC(=O)Nc2cc(OC)ccc2OC)nc2ccccc2c1=O`, for which the Potency result was “inactive”.

Consider `C=CCn1c(SCC(=O)NC)nnc1C12CC3CC(CC(C3)C1)C2`, for which the Potency result was “inactive”.

As for `Cc1ccn(CCC(=O)N2c3ccccc3CC2C)n1` (stereo unspecified), the Potency result was “inactive”.

On to `Cc1csc(NC(=O)CSc2nnc(-c3cccnc3)o2)n1`, for which the Potency result is “inactive”.

For the molecule `CC1CN(C(=S)Nc2cccc(F)c2)CC(C)O1` (stereo unspecified), the Potency result was “inactive”.

As to `Cc1cc(N2CCCC2)n2nc(C)c(-c3ccccc3)c2n1`, the Potency result was “inactive”.

For `CC(C)CC(=O)NC(=S)NCc1ccccc1`, the Potency was 10 µM (active).

As for `CCOc1cc(/C=N/n2cnnc2)c(Br)cc1O`, the Potency is 5.62 µM (active).

For the molecule `COc1ccc(Cc2nnc(NC(=O)c3ccc(OC)cc3OC)s2)cc1`, the Potency result was “inactive”.

On to `COC(=O)c1cc(NC2c3ccccc3C(=O)N2c2ccc(Cl)cn2)cc(C(=O)OC)c1` (stereo unspecified), for which the Potency was 11.2 µM (active).

For the molecule `CCN(CC)CCn1cnc2c1c(=O)[nH]c(=O)n2Cc1ccccc1`, the Potency result is “inactive”.

`O=C(Nc1cccc(C(F)(F)F)c1)c1cnccn1`: the Potency entry is “inactive”.

Turning to `COCn1c(C(O)c2ccccc2)cc2ccccc21` (stereo unspecified), the Potency result was “inactive”.

`CCN1CCN(c2cc3nc(C)n(Cc4ccccc4)c(=O)c3cc2NC(=O)c2ccccc2F)CC1`: the Potency is 11.2 µM (active).

`N#C[C@]1(S(=O)(=O)c2ccccc2)C[C@@H]2ON=C(c3cccc(Br)c3)[C@@H]2C1`: the Potency was 11.2 µM (active).

Take `CN(C)S(=O)(=O)c1cccc(C(=O)OCC(=O)N2CCCC2=O)c1`: the Potency entry is “inactive”.

For the molecule `COc1ccc(C(=O)NC(=S)NNC(=O)CCc2ccccc2)cc1`, the Potency was 15.8 µM (active).

In the case of `CCOc1ccc(N2C(=O)CC(N(O)c3ccccc3)C2=O)cc1` (stereo unspecified), the Potency result is “inactive”.

Regarding `CCc1cc(-c2n[nH]c(=S)n2CC(C)C)cs1`, the Potency was 11.2 µM (active).

Take `CC(=O)Nc1cccc(/C(C)=N/NC(=O)c2ccccc2Cl)c1`: the Potency entry was “inactive”.

With `COc1cc2c(cc1/C=C1/NC(=O)N(c3ccccc3)C1=O)OCO2`, the Potency entry is “inactive”.

As to `COc1ccc(S(=O)(=O)N2CCSCC2)cc1`, the Potency result is “inactive”.

Consider `Cc1ccc(C(=O)NCCN2CCOCC2)cc1C`, for which the Potency result is “inactive”.

Regarding `Cc1cc(C)cc(NC(=O)C2CCCN2S(=O)(=O)c2cccc3cccnc23)c1` (stereo unspecified), the Potency entry was “inactive”.

For `O=C(CC(=O)Nc1ccc(Cl)c(Cl)c1)N/N=C/c1ccc(O)cc1`, the Potency result was “inactive”.

Consider `CCOC(=O)N1CCN(S(=O)(=O)c2ccc(Br)cc2)CC1`, for which the Potency result is “inactive”.

Consider `CC1(C(=O)NCCc2c[nH]c3ccccc23)C=CC2(CCCCC2)N1C(=O)c1ccccc1` (stereo unspecified), for which the Potency entry is “inactive”.

With `CN(C)c1ccc(/C=C/C(=O)c2ccc(C(C)(C)C)cc2)cc1[N+](=O)[O-]`, the Potency result is “inactive”.

With `C=CCOC(=O)C1=C(C)NC(C)=C(C(=O)OCC=C)C1c1cccs1`, the Potency entry was “inactive”.

As for `Cc1cccc([C@@H]2[C@@H]3C(=O)N(Cc4ccccc4)C(=O)[C@@H]3[C@]3(C)C(=O)N(c4ccc(Br)cc4)C(=O)N23)c1`, the Potency entry was “inactive”.
